# Compound activity from PubChem.
# MCF10A rerep = induces DNA re-replication in MCF 10a normal breast cells. Potency, µM (top dose mostly 46.1 µM), without a hit: top-dose activity, positive = re-replication, most hits filed as activators. MCF 10A DNA re-replication, Hoechst nuclear intensity, 48 h. AID 624296. 350,000 tested, 2.9% active; further: % of control where 0% means no effect; nearly all actives have a fitted effect of over 50% in size
# ELG1 repair inh = ELG1-dependent DNA repair inhibition | 330,000 tested, 2.3% active | Potency, µM (titrated, usually from 46.1 µM), inactives show top-dose activity change, negative = inhibition, usual class: inhibitors | HEK293T ELG1-luciferase reporter, luminescence, 16 h; DNA damage induced by 5-fluorouridine; further: on the % scale 0 is the no-effect control and ±100 the full control effect; nearly all actives have a fitted effect of over 55% in size
#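 5-Fluorouridine DNA damage + compound/DMSO, 2,000 cells/well, 16 h, 37 °C/5% CO2. ONE-Glo, 30 min RT, luminescence. Readout = decrease in reporter signal.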
# KB-3-1 cytotox = KB-3-1 parental cell cytotoxicity; KB-3-1 viability, CellTiter-Glo ATP luminescence, 72 h; 400,000 tested, 1.4% active; Potency, µM (series often up to 46.1 µM), most hits filed as cytotoxic; further: on the % scale 0 is the no-effect control and ±100 the full control effect; nearly all actives have a fitted effect of over 60% in size
#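 KB-3-1 cells, DMEM (no phenol red) + 10% FBS; compound by pin transfer, 72 h, 37 °C. Readout: CellTiter-Glo luminescence after 10 min. Data normalized, curve-fitted.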
# KB-V1 MDR tox = kills drug-selected multidrug resistant KB-V1 cells | 400,000 tested, 3.4% active | KB-V1 MDR cells viability, CellTiter-Glo, 72 h | Potency, µM (titrated, usually from 46.1 µM), hits mostly cytotoxic; further: on the % scale 0 is the no-effect control and ±100 the full control effect; nearly all actives have a fitted effect of over 60% in size
#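 Cytotoxicity via CellTiter-Glo luminescence after 72 h compound exposure at 37 degrees C. Cells: drug-selected KB-V1 line, DMEM phenol-red free plus 10% FBS. Compounds tested at multiple concentrations; normalized data fitted to concentration-effect curves.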
# SW480 rereplic = inducers of DNA re-replication in SW480 colon cancer cells | AID 624297 | 340,000 tested, 1.8% active | Potency, µM (highest dose often 46.1 µM), for inactives: at the top dose re-replication activation, usual class: activators | SW480 DNA re-replication, Hoechst DNA content imaging, 48 h; further: % of control where 0% means no effect; nearly all actives have a fitted effect of over 55% in size
#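 Compounds, transferred as 23 nL by pin tool, were incubated with cells for 48 hr; DNA content per nucleus was then quantified by Hoechst staining and fluorescence plate imaging.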
# * = called active by the depositor; i = inactive; ? = inconclusive; · = not tested or not shown; [ ] = another dose, or the depositor's remark. Most compounds without a hit are left out; they make up all but 8.2% or so of the library. The call rests on the fitted dose curve; in most records, active means well fitted curve in the direction sought with a large enough effect; inconclusive means small, poorly fitted or top-dose-only effect, or another doubt; inactive means no such curve, though single readings can be large; an effect the other way counts as inactive or inconclusive. Potency means the concentration at half of the fitted maximal effect.
SMILES,MCF10A rerep,ELG1 repair inh,KB-3-1 cytotox,KB-V1 MDR tox,SW480 rereplic
COc1ccc(-c2ccc3oc(-c4ccsc4)c(-c4ccc(OC)cc4)c3c2)cc1,-10.8%,·,i,i,-29.9%
CCc1nc(N2CCCCC2C(=O)O)c2oc3ccccc3c2n1 (centres undefined),1.6%,-12.7%,i,i,-12.5%
N#Cc1c(-c2ccc(F)cc2)c(-c2ccc(F)cc2)nn(CCO)c1=O,5.8µM*,·,3.66µM*,8.2µM*,3.26µM*
CCOc1ccc(CCn2c3c(c(=O)[nH]c2=O)C(NC(=O)c2ccccc2)(C(F)(F)F)C(=O)N3)cc1OCC (centres undefined),·,·,i,i,·
O=C(Cn1nnc(-c2ccccc2NC(=O)c2ccco2)n1)Nc1ccccc1,?,-5.5%,i,i,?
Cc1ccc(C)c(-c2cc(C(=O)NCc3cccs3)c3ccccc3n2)c1,?,?,i,11.6µM*,?
CN(C(=O)CSc1nc2c(c(=O)[nH]1)CCCC2)C1CCCCC1,?,18.4%,i,16.4µM*,-0.7%
CC(C)c1ccc2oc(-c3ccc(N)cc3)nc2c1,10.5%,?,?,20.6µM*,12.3%
Cc1ccc(NCc2ccc(O)c3ncccc23)cc1,5.1%,-10.6%,i,i,?
Cc1cccc(-c2cc3nc4c(c(N5CCOCC5)n3n2)CCCC4)c1,1.0%,?,i,?,-0.1%
CCN(CC)c1ccc(NC(=O)c2c(C)nn(-c3ccc(F)cc3)c2-n2cccc2)c(C)c1,·,·,?,20.6µM*,·
Cc1cc2ncn(-c3ncnc4scc(-c5ccccc5)c34)c2cc1C,23.6%,-23.0%,i,4.11µM*,-1.1%
COc1ccc(NC(=O)CSc2nnc(Cc3cccs3)n2-c2ccc(C)cc2)cc1,7.0%,?,i,i,3.7%
O=C(c1c(F)cccc1F)N1CCN(c2ccccc2F)CC1,9.0%,-0.1%,i,?,-2.6%
Cc1cc(C)n2nc(SCc3cccc(S(=O)(=O)N(C)C)c3)nc2n1,6.4%,-1.1%,i,i,1.7%
COc1ccc(-c2ccc3oc(-c4ccsc4)cc(=O)c3c2)cn1,0.6%,?,i,i,2.91µM*
C=C1CC(COc2cc(=O)oc3ccccc23)(c2ccccc2)OC1=O (centres undefined),2.59µM*,·,10.3µM*,?,28.0%
COc1ccc(C(=O)Nc2cccc(NC(=O)c3ccc(OC)c(OC)c3)n2)cc1OC,?,2.91µM*,i,?,-4.4%
O=C(CNC(=O)c1cc(-c2ccccc2)nn1-c1ccccc1)Nc1ccccc1Br,11.6µM*,·,i,i,-24.1%
CCN(CCNC(=O)Nc1ccc(Cl)cc1)c1ccccc1,18.4µM*,5.17µM*,?,?,?
Cc1cc(C)nc(NC(=NCCc2c[nH]c3ccccc23)NC(=O)Nc2ccc(Cl)c(Cl)c2)n1,?,?,?,i,2.0%
CCc1ccc(N(C(=O)c2snc(C(N)=O)c2N)C(C(=O)NCC2CCCO2)c2ccco2)cc1 (centres undefined),?,-10.4%,i,i,-21.4%
Cc1nc(SCC(=O)Nc2ccccc2Cl)c2c(C)c(C)sc2n1,23.1µM*,?,?,i,2.0%
Cc1ccc(C)c(NC(=O)c2cc(=O)c3ccccc3o2)c1,?,?,i,14.6µM*,0.4%
Cc1ccc(CN2CCSc3ccc(C(=O)N4CCN(c5ncccn5)CC4)cc32)cc1,?,?,20.6µM*,20.6µM*,?
SMILES,MCF10A rerep,ELG1 repair inh,KB-3-1 cytotox,KB-V1 MDR tox,SW480 rereplic
Cc1ccc(C(=O)N/N=C/c2cccc(OC(=O)/C=C/c3ccco3)c2)cn1,-1.4%,13.8%,i,i,-1.0%
C/C(=N\NC(=O)c1ccccc1OCc1ccc(F)cc1)c1ccccn1,24.0%,?,11.6µM*,?,2.0%
COc1ccc(N(C)S(=O)(=O)c2cccc(C(=O)Nc3nc(C)c(C(C)=O)s3)c2)cc1,-0.3%,10.3µM*,i,i,-15.7%
CCOc1cc(CNc2ccc(C(=O)O)cc2)ccc1OCc1ccccc1,·,·,i,i,·
CCCNC(=O)COC(=O)c1ccccc1C(=O)c1ccc(Cl)c([N+](=O)[O-])c1,?,?,?,i,6.51µM*
COc1ccc(CN2C(=O)C(CC(=O)NC3CCCCC3)CC(C(=O)N(C(C)C)C(C)C)=C2C)cc1 (centres undefined),·,·,i,i,·
CC(CCNC(=O)c1ccccc1)(CCNC(=O)c1ccccc1)[N+](=O)[O-],1.6%,·,i,14.6µM*,0.9%
CCCCC[n+]1ccn(C2=C([O-])c3ccccc3C(=O)/C2=N\S(=O)(=O)c2ccccc2)c1,18.7%,?,?,i,11.2µM*
COc1ccc(C2Oc3ccccc3C3=C2C(c2cccs2)n2ncnc2N3)cc1 (centres undefined),?,?,5.8µM*,5.8µM*,?
Cc1cccc2cc(C(c3nnnn3CC3CCCO3)N3CCCc4ccccc43)c(=O)[nH]c12 (centres undefined),-0.2%,-13.8%,i,18.4µM*,14.8%
COc1ccc(CCC(=O)Nc2cc([N+](=O)[O-])ccc2OC)cc1,-51.1%,-2.0%,i,20.6µM*,-15.3%
COC(=O)c1ccc2c(=O)[nH]c(CSc3nc(-c4ccc(F)cc4)cs3)nc2c1,3.1%,?,i,i,-0.9%
O=[N+]([O-])c1ccc(/C=C/c2cc(Cl)nc3ccccc23)cc1,·,·,?,i,·
CC(C)Sc1nc2c(c(=O)[nH]c(=O)n2C)n1Cc1ccc(Cl)cc1,4.7%,-14.5%,i,i,-1.8%
O=C(COc1ccc2c(c1)CCC2)N1CCc2ccccc21,25.9µM*,?,i,i,?
COc1cccc(C(c2c(N)[nH]c(=S)[nH]c2=O)c2c(N)[nH]c(=S)[nH]c2=O)c1,-8.9%,-11.6%,i,i,5.17µM*
Cc1cc2oc(C(=O)NCc3ccccc3)cc(=O)c2cc1C,14.0%,?,i,i,8.2µM*
CN(CC(=O)Nc1ccc(F)cc1)C(=O)c1ccc(OCc2cn3ccccc3n2)cc1,0.0%,2.2%,i,i,-3.1%
COc1ccc(C(=O)CC(C#N)c2ccc3c(c2)OCO3)cc1OC (centres undefined),·,·,i,?,·
CC1(C)ON=C(c2cccc(F)c2)NC1=O,·,·,i,i,·
CCOC(=O)N1CCC(NC(=O)c2cc3sccc3n2CC)CC1,?,-8.5%,i,23.1µM*,-6.8%
C=CCC[C@H](Cc1ccc(F)cc1)C(=O)OC[C@@H]1CCCN1C(=O)[C@@H](CC=C)CC(=O)NCCO,9.6%,-1.4%,i,i,-5.1%
CCCCC(=O)NNC(=O)c1c(O)c2ccccc2[nH]c1=O,?,-14.9%,i,9.2µM*,-4.6%
